For 51 molecules, inhibition results are on record in PubChem BioAssay AID602481 (Broad Institute, 2012).

The whole screen tested about 360,000 compounds, of which about 340 (0.094%) were called active. The entries come from a sample that favours actives as a whole. A number with no mark means an inactive call. Cut-off read from the data, not from the text of the source: active = inhibition above about 40%; inconclusive = no clear call, values can overlap the other calls; inactive = below that.

In general, inhibition refers to the relative decrease from the control value, in per cent.

This assay has as its system 7,8-diaminopelargonic acid synthase BioA (Mycobacterium tuberculosis). As to the kind of experiment: M. tuberculosis BioA enzyme inhibitors, primary screen, biochemical, plate reader, single point, HTS (AID 602481). As to conditions: purified M. tuberculosis BioA enzyme, at 9.99 µM, hits give high values.
As to `CO[C@@H]1CN(C)C(=O)c2ccc(NS(=O)(=O)c3ccc(C)cc3)cc2OC[C@@H](C)N(Cc2nccs2)C[C@H]1C`, the inhibition is -0.694%.

Turning to `CCCN1C[C@H](C)[C@@H](OC)CN(C)C(=O)c2ccc(NC(=O)c3cnccn3)cc2OC[C@H]1C`, the inhibition is -1.47%.

On to `COCc1cn(CC[C@H]2CC[C@@H](NC(=O)Nc3ccc(OC)cc3)[C@@H](CO)O2)nn1`, for which the inhibition is 4.23%.

Regarding `Cn1nccc1/C=N\NC(=O)c1ccc(Cl)cc1`, the inhibition was 69.1% (active).

Regarding `C[C@@H]1CN([C@@H](C)CO)C(=O)c2cccc(NC(=O)c3ccc(-c4nccs4)cc3)c2O[C@@H]1CN(C)S(=O)(=O)c1ccccc1`, the inhibition was -1.38%.

Consider `CC(C)(C)C1CCc2c(sc3nc(SCC(N)=O)nc(N)c23)C1` (stereo unspecified), for which the inhibition is 7.83%.

Take `CC(=O)N1[C@H](CO)[C@H]2c3ccccc3N(C(=O)c3ccc(F)cc3)C[C@H]21`: the inhibition was -3.14%.

Regarding `CC1(C)CC(=O)C=C(c2ccc3ncccc3c2)C1`, the inhibition is 64.2% (active).

Regarding `CCCC(=O)Nc1ccc2c(c1)OC[C@@H](C)N(Cc1ccccc1F)C[C@@H](C)[C@H](OC)CN(C)C2=O`, the inhibition is -3.54%.

For the molecule `CO[C@@H](CN(C)S(=O)(=O)c1ccc(C)cc1)[C@@H](C)CN([C@@H](C)CO)S(=O)(=O)c1cccc(Cl)c1`, the inhibition was -0.469%.

As for `CC(C)(C)[S@@](=O)N1Cc2cc(C(=O)N3CCCCC3)nc(-c3cccc(-c4cccc(C#N)c4)c3)c2[C@H]1CCO`, the inhibition is 0.956%.

`Cc1nc2c(-c3ccc(F)cc3)c(C)nn2c(C)c1CCC(=O)NCc1ccco1`: the inhibition was -0.947%.

For the molecule `O=C(NCC1CC1)[C@@H]1[C@@H](CO)[C@@H]2Cn3c(ccc(-c4ccccc4)c3=O)[C@H]1N2Cc1nccs1`, the inhibition is 0.617%.

In the case of `Cc1ccc(S(=O)(=O)N(C)C[C@@H]2Oc3c(NC(=O)NC(C)C)cccc3C(=O)N([C@H](C)CO)C[C@H]2C)cc1`, the inhibition is -1.17%.

Consider `COc1c(C=O)c(CCN(C)C(=O)c2ccc(F)cc2)cc2c1OCO2`, for which the inhibition was 48.4% (active).

Regarding `CC(C)C#Cc1cnc2c(c1)C(=O)N([C@@H](C)CO)C[C@@H](C)[C@@H](CN(C)C(=O)CN1CCOCC1)O2`, the inhibition was -1.21%.

Regarding `O=C(Nc1cccc(F)c1)N1CCCCN2[C@H](CO)[C@H](c3ccc(C#CC4CC4)cc3)[C@@H]2C1`, the inhibition is 10.9%.

For the molecule `C[C@@H]1CN([C@@H](C)CO)C(=O)c2c(c3ccccc3n2C)-c2ccccc2CO[C@H]1CN(C)Cc1cccc(C(=O)O)c1`, the inhibition is -1.04%.

For `CO[C@@H]1CN(C)C(=O)c2cc(NC(=O)c3cnccn3)ccc2OC[C@@H](C)N(C(=O)C2CC2)C[C@@H]1C`, the inhibition was 9.9%.

As for `COCC(=O)Nc1ccc2c(c1)OC[C@@H](C)N(Cc1ccccn1)C[C@H](C)[C@@H](OC)CN(C)C2=O`, the inhibition was -0.629%.

With `CC(C)NC(=O)N(C)C[C@@H]1Oc2ccc(NC(=O)C3CC3)cc2C(=O)N([C@@H](C)CO)C[C@H]1C`, the inhibition is -0.507%.

As for `CCCNC(=O)C[C@@H]1CC[C@H]2[C@H](COc3ccc(NS(=O)(=O)c4ccccc4C)cc3C(=O)N2C)O1`, the inhibition is 1.74%.

As to `CCC(=O)N1[C@H](C(=O)NCc2ccc(F)cc2)[C@@H](CO)[C@@H]2Cn3c(ccc(C4=CCCCC4)c3=O)[C@@H]21`, the inhibition was -2.21%.

Consider `Cc1ccc(Cc2c(C)nc3nc(SCC(=O)NCCN4CCOCC4)nn3c2C)cc1`, for which the inhibition was 53.9% (active).

`CCCOc1cccc(C(=O)Nc2nnn(CCC)n2)c1`: the inhibition was -3.8%.

`CNC(=O)C[C@H]1CC[C@@H]2[C@H](COc3ccc(NC(=O)Nc4cccc(F)c4)cc3C(=O)N2C)O1`: the inhibition is 32%.

Turning to `C[C@@H]1CN([C@@H](C)CO)C(=O)c2cc(/C=C/c3ccccc3)cnc2O[C@@H]1CN(C)C(=O)CN(C)C`, the inhibition is -0.866%.

As for `O=C(C[C@H]1C[C@H]2c3cc(NC(=O)Nc4ccc(F)cc4)ccc3O[C@H]2[C@@H](CO)O1)NCC1CC1`, the inhibition is 0.529%.

For the molecule `COc1ccc(C(=O)N(C)Cc2ccc(OC)c(OC)c2OC)cc1S(=O)(=O)N1CCOCC1`, the inhibition is -0.32%.

For the molecule `COc1ccc(NC(=O)N(C)C[C@H]2OCCCC[C@H](C)Oc3ccc(NC(=O)c4ccncc4)cc3C(=O)N([C@H](C)CO)C[C@@H]2C)cc1`, the inhibition is -0.437%.

For `C[C@H]1CN([C@@H](C)CO)C(=O)c2cc(Br)cnc2O[C@H]1CN(C)CC1CCCC1`, the inhibition was -0.484%.

As to `Cn1c(=O)c2c(nc(OCc3cccnc3)n2Cc2ccccc2)n(C)c1=O`, the inhibition is 69.8% (active).

On to `COc1ccc(-c2ccc3c(c2)[C@@H]2[C@@H](CCN2C(=O)Cc2ccccn2)[C@H](CO)N3C)cc1`, for which the inhibition is -0.705%.

Consider `CC(C)CC#Cc1cnc2c(c1)C(=O)N([C@@H](C)CO)C[C@H](C)[C@@H](CN(C)Cc1ccccc1C(=O)O)O2`, for which the inhibition is -0.715%.

`CNC(=O)C[C@H]1CC[C@H]2[C@@H](COc3ccc(NS(=O)(=O)c4ccc(F)cc4)cc3C(=O)N2C)O1`: the inhibition is 6.78%.

Regarding `Cc1ccc(S(=O)(=O)N(C)C[C@@H]2Oc3ccc(NS(=O)(=O)c4ccc(F)cc4)cc3CC(=O)N([C@@H](C)CO)C[C@H]2C)cc1`, the inhibition was 2.21%.

As to `Cc1cc(C(=O)Nc2cccc3c2O[C@@H](CN(C)Cc2ccc4c(c2)OCO4)[C@@H](C)CN([C@@H](C)CO)C3=O)n(C)n1`, the inhibition is -2.65%.

For `CC(C)NC(=O)N1[C@@H]2CN(C(=O)C3CCCCC3)c3ccccc3[C@@H]2[C@@H]1CO`, the inhibition is -4.4%.

For `COc1cc(-c2n[nH]c(=S)n2Cc2ccccc2)cc(OC)c1OC`, the inhibition was 69.8% (active).

Consider `CCN1CCN(c2nc3c(c(=O)[nH]2)CCC3)CC1`, for which the inhibition was -4.22%.

For `CN(C)C(=O)C[C@H]1C[C@H]2c3cc(NC(=O)Nc4ccc(C(F)(F)F)cc4)ccc3O[C@H]2[C@@H](CO)O1`, the inhibition is -0.072%.

For `Cc1noc(C)c1NC(=O)Nc1ccc2c(c1)CC(=O)N([C@@H](C)CO)C[C@H](C)[C@H](CN(C)S(=O)(=O)c1c(C)noc1C)O2`, the inhibition was 1.52%.

Consider `CCCN1[C@H](C(=O)NCC)[C@@H](CO)[C@@H]2Cn3c(ccc(C4=CCCC4)c3=O)[C@@H]21`, for which the inhibition was -0.389%.

On to `Cc1nc2nc(SCC(=O)NCc3ccco3)nn2c(C)c1Cc1ccccc1`, for which the inhibition was 45.5% (active).

With `CC(=O)Nc1ccccc1-c1cn(CC(=O)N2CCOCC2)nn1`, the inhibition was -2.47%.

Regarding `C/C=C/c1ccc2c(c1)O[C@@H](CN(C)S(C)(=O)=O)[C@@H](C)CN([C@H](C)CO)S2(=O)=O`, the inhibition is 3.09%.

As for `CCCN1[C@H](C(=O)N2CCOCC2)[C@@H](CO)[C@@H]2Cn3c(ccc(/C=C/c4ccccc4)c3=O)[C@@H]21`, the inhibition is -3.1%.

On to `C/C=C/c1cnc2c(c1)C(=O)N([C@H](C)CO)C[C@@H](C)[C@H](CN(C)Cc1cccc(C(=O)O)c1)O2`, for which the inhibition was 0.203%.

With `C[C@@H]1CN([C@@H](C)CO)C(=O)c2cc(NS(=O)(=O)c3cn(C)cn3)ccc2O[C@@H](C)CCCCO[C@H]1CN(C)S(=O)(=O)c1cccs1`, the inhibition was 0.052%.

For `CCC(=O)Nc1ccc2c(c1)C(=O)N(C)C[C@H](OC)[C@H](C)CN(C(=O)C1CCC1)[C@@H](C)CO2`, the inhibition was 1.3%.

Turning to `COCC#Cc1cnc2c(c1)C(=O)N([C@H](C)CO)C[C@H](C)[C@H](CN(C)Cc1ccc(-c3ccccc3)cc1)O2`, the inhibition was -2.84%.
